Experimental data published in PubChem BioAssay (NCATS).
Inconclusive results are not listed. Activity calls are given as the source filed them. Calls come from the whole dose curve; as a rule, active = well fitted curve in the direction sought with a large enough effect; inconclusive = small, poorly fitted or top-dose-only effect, or another doubt; inactive = no such curve, though single readings can be large; an effect the other way counts as inactive or inconclusive.

Key:
HaCat [1] = test: Cytotoxic Profiling of Annotated Libraries Using Quantitative High-Throughput Screening (AID 1296008); conditions: Five cell lines viability, CellTiter-Glo ATP luminescence, 48-72 h; max response: hits give low values; note: nearly all actives have a fitted effect of over 60% in size; note: potency is the fitted concentration of half-maximal effect; for max response: % is set by controls: 0 for no effect and ±100 for the full control effect
Method in brief: (§1)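 Cells exposed to compounds for 48 or 72 hr at 37 degrees Celsius. Viability read as ATP-coupled luminescence with CellTiter-Glo after 10 min at room temperature.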

KB-3-1 = test: as above; conditions: Five cell lines viability, CellTiter-Glo ATP luminescence, 48-72 h; max response: hits give low values
Method in brief: as §1

CAOV3 = test: Primary qHTS to identify gynecologic anti-cancer compounds using libraries of approved drugs and bioactive compounds (AID 1345084); conditions: Gynecologic cancer cell panel viability, ATPlite luminescence, 48 h; series mostly up to 57.5 µM; note: nearly all actives have a fitted effect of over 55% in size; note: potency is the fitted concentration of half-maximal effect; for activity change, negative = cytotoxicity: % is set by controls: 0 for no effect and ±100 for the full control effect
Method in brief: (§2)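 Cells, 1,000 per well, plated 16 h, then exposed 48 h at 37 C to compounds. Viability by ATPlite luminescence after 15 min at room temperature.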

CASKI = test: as above; conditions: Gynecologic cancer cell panel viability, ATPlite luminescence, 48 h; series mostly up to 57.5 µM
Method in brief: as §2

Es-2 = test: as above; conditions: Gynecologic cancer cell panel viability, ATPlite luminescence, 48 h; series mostly up to 57.5 µM
Method in brief: as §2

HeLa = test: as above; conditions: Gynecologic cancer cell panel viability, ATPlite luminescence, 48 h; series mostly up to 57.5 µM
Method in brief: as §2

JEG-3 = test: as above; conditions: Gynecologic cancer cell panel viability, ATPlite luminescence, 48 h; series mostly up to 57.5 µM
Method in brief: as §2

NIH3T3 [2] = test: Cytotoxic Profiling of Annotated Libraries Using Quantitative High-Throughput Screening (AID 1296008); conditions: Five cell lines viability, CellTiter-Glo ATP luminescence, 48-72 h; max response: hits give low values; note: nearly all actives have a fitted effect of over 60% in size; note: potency is the fitted concentration of half-maximal effect; for max response: % is set by controls: 0 for no effect and ±100 for the full control effect
Method in brief: as §1

NIH3T3 [3] = test: qHTS assay to identify novel small-molecules to repurpose for Merkel cell carcinoma treatment (AID 1296009); conditions: MCC and control cell lines, CellTiter-Glo viability, 72 h; series mostly up to 44.8 µM; note: nearly all actives have a fitted effect of over 60% in size
Method in brief: (§3)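 Dose-response viability screen; 72 hr exposure at 37 degree celsius; CellTiter-Glo added, 10 min room temperature, luminescence read; RLUs scaled between no-cell and DMSO wells.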

C33A = test: Primary qHTS to identify gynecologic anti-cancer compounds using libraries of approved drugs and bioactive compounds (AID 1345084); conditions: Gynecologic cancer cell panel viability, ATPlite luminescence, 48 h; series mostly up to 57.5 µM; note: nearly all actives have a fitted effect of over 55% in size; note: potency is the fitted concentration of half-maximal effect; for activity change, negative = cytotoxicity: % is set by controls: 0 for no effect and ±100 for the full control effect
Method in brief: as §2

Hek293T = test: as above; conditions: Gynecologic cancer cell panel viability, ATPlite luminescence, 48 h, control line for the selectivity index; series mostly up to 57.5 µM
Method in brief: as §2

OV90 = test: as above; conditions: Gynecologic cancer cell panel viability, ATPlite luminescence, 48 h; series mostly up to 57.5 µM
Method in brief: as §2

HACAT [4] = test: qHTS assay to identify novel small-molecules to repurpose for Merkel cell carcinoma treatment (AID 1296009); conditions: MCC and control cell lines, CellTiter-Glo viability, 72 h; at 44.8 µM (top of the series) unless noted; note: nearly all actives have a fitted effect of over 60% in size
Method in brief: as §3

C/C=C(/C)C(=O)OC1CC(C)(C)CC2C3=CCC4C5(C)CCC(O[C@@H]6O[C@H](C(=O)O)[C@@H](O)[C@H](O)[C@H]6O[C@@H]6O[C@H](CO)[C@H](O)[C@H](O[C@@H]7OC[C@H](O)[C@H](O)[C@H]7O[C@@H]7O[C@H](CO)[C@@H](O)[C@H](O)[C@H]7O)[C@H]6O)C(C)(C)C5CCC4(C)C3(C)C(O)C(O)C12CO (some centres undefined)
inactive: max response (HaCat [1]) -10.3% | max response (KB-3-1) -3.03% | activity change, negative = cytotoxicity (CAOV3) -23.4% [at 6.55 µM] | activity change, negative = cytotoxicity (CASKI) -3.66% [at 6.55 µM] | activity change, negative = cytotoxicity (Es-2) -27.7% [at 6.55 µM] | activity change, negative = cytotoxicity (HeLa) -5.95% [at 6.55 µM] | activity change, negative = cytotoxicity (JEG-3) -6.95% [at 6.55 µM]

CC[N+]1(C/C2=C/CCCCCC2)CCC(NC(=O)C2c3cc(Cl)ccc3Oc3ccc(Cl)cc32)CC1 (centres undefined)
inactive: max response (HaCat [1]) -26% | outcome (NIH3T3 [2]) | Potency (NIH3T3 [3]) | Potency (C33A) | Potency (CASKI) | Potency (Es-2) | Potency (HeLa) | Potency (Hek293T) | Potency (JEG-3) | Potency (OV90)

CC(=O)OC[C@]12[C@H](OC(C)=O)C(=O)[C@@H]3[C@@H](O)[C@@]14O[C@@]3(C)COC(=O)c1cccnc1[C@@H](C)[C@H](C)C(=O)O[C@@H]([C@H](O)[C@@H]2OC(C)=O)[C@]4(C)O
inactive: outcome (HaCat [1]) | max response (NIH3T3 [2]) -17.4% | outcome (HACAT [4]) inactive [at 17.4 µM] | Potency (C33A) | Potency (CAOV3) | Potency (CASKI) | Potency (Es-2) | Potency (HeLa) | Potency (Hek293T) | Potency (JEG-3) | Potency (OV90)

OC(CC1c2ccccc2-c2cncn21)C1CCCCC1 (centres undefined)
inactive: max response (HaCat [1]) -2.64% | max response (NIH3T3 [2]) -17.5% | Potency (C33A) | Potency (CAOV3) | Potency (CASKI) | Potency (Es-2) | Potency (HeLa) | Potency (Hek293T) | Potency (JEG-3) | Potency (OV90)

O=C(NCCN1CCN(c2cccc3ccc(O)cc23)CC1)c1ccc(F)cc1
inactive: max response (HaCat [1]) -4.85% | max response (NIH3T3 [2]) 3.66% | Potency (C33A) | Potency (CAOV3) | Potency (CASKI) | Potency (Es-2) | Potency (HeLa) | Potency (Hek293T) | Potency (JEG-3) | Potency (OV90)

O=C(Nc1cc(C(F)(F)F)cc(C(F)(F)F)c1)c1cnc(Cl)nc1C(F)(F)F
inactive: outcome (HaCat [1]) | max response (NIH3T3 [2]) -1.85% | outcome (HACAT [4]) | Potency (C33A) | Potency (CAOV3) | Potency (CASKI) | Potency (Es-2) | Potency (HeLa) | Potency (Hek293T) | Potency (JEG-3) | Potency (OV90)

CC(C)CCNC(=O)[C@H](CC(C)C)NC(=O)[C@H]1O[C@@H]1C(=O)O
inactive: max response (HaCat [1]) -18.1% | max response (KB-3-1) 2.67% | Potency (CAOV3)

CC(=O)C1=CCC2C3CC=C4CC(O)CC(O)C4(C)C3C(O)CC12C (centres undefined)
inactive: max response (HaCat [1]) 1.07% | outcome (NIH3T3 [2]) | Potency (NIH3T3 [3]) | Potency (CAOV3) | Potency (HeLa) | Potency (Hek293T) | Potency (JEG-3) | Potency (OV90)

Cc1cc(C(=O)Nc2cc(Oc3ccc4nc(NC(=O)C5CC5)cn4n3)ccc2C)n(C)n1
inactive: Potency (C33A) | Potency (CAOV3) | Potency (CASKI) | Potency (Es-2) | Potency (HeLa) | Potency (Hek293T) | Potency (JEG-3) | Potency (OV90)
active: Potency (HaCat [1]) 18.4 µM | Potency (NIH3T3 [2]) 5.17 µM

COc1cc(CCc2ccc(OCC=C(C)C)cc2)cc(OC)c1OC
inactive: outcome (HaCat [1]) | max response (NIH3T3 [2]) -1.52% | outcome (HACAT [4]) | Potency (C33A) | Potency (CAOV3) | Potency (CASKI) | Potency (Es-2) | Potency (HeLa) | Potency (Hek293T) | Potency (JEG-3) | Potency (OV90)

COc1cc2nc(N3CCN(C(=O)c4ccco4)C4CCCCC43)nc(N)c2cc1OC (centres undefined)
active: Potency (KB-3-1) 20.6 µM
inactive: max response (HaCat [1]) 4.28% | Potency (C33A) | Potency (CASKI) | Potency (Es-2) | Potency (HeLa) | Potency (Hek293T) | Potency (JEG-3) | Potency (OV90)

COc1ccccc1N1CCN(CC[C@@](C)(C(=O)C2CCCCC2)c2ccccc2)CC1
inactive: max response (HaCat [1]) -16.7% | max response (NIH3T3 [2]) -6.96% | Potency (C33A) | Potency (CAOV3) | Potency (CASKI) | Potency (Es-2) | Potency (HeLa) | Potency (Hek293T) | Potency (JEG-3) | Potency (OV90)

CC(=O)OC1CC(O)(C(C)C)C2C(OC(=O)c3ccc(O)cc3)C=C(C)C(=O)CC12C (centres undefined)
inactive: outcome (HaCat [1]) | max response (NIH3T3 [2]) 0.784% | outcome (HACAT [4]) inactive [at 17.4 µM] | Potency (C33A) | Potency (CAOV3) | Potency (CASKI) | Potency (Es-2) | Potency (HeLa) | Potency (Hek293T) | Potency (JEG-3)

Cn1ncnc1[C@H]1c2n[nH]c(=O)c3cc(F)cc(c23)N[C@@H]1c1ccc(F)cc1
inactive: max response (KB-3-1) -8.81% | Potency (C33A) | Potency (CAOV3) | Potency (HeLa) | Potency (Hek293T) | Potency (OV90)
active: Potency (HaCat [1]) 3.17 µM

Nc1ncnc2c1c(-c1ccc(Cl)cc1)nn2-c1cccc(-c2cnnn2Cc2cccc(-c3ccccc3)c2)c1
inactive: max response (HaCat [1]) -3.38% | max response (KB-3-1) -15.9% | Potency (C33A) | Potency (CAOV3) | Potency (CASKI) | Potency (HeLa) | Potency (Hek293T) | Potency (JEG-3) | Potency (OV90)

C#CCOc1ccc2c(c1)c(-c1ccc(C(C)C)cc1)nc(=O)n2C(C)C
inactive: outcome (HaCat [1]) | max response (NIH3T3 [2]) -1.76% | outcome (HACAT [4]) | Potency (C33A) | Potency (CAOV3) | Potency (CASKI) | Potency (Es-2) | Potency (HeLa) | Potency (Hek293T) | Potency (JEG-3)

C=C1CC[C@@H]2[C@](C)(CO)[C@H](O)CC[C@@]2(C)[C@@H]1/C=C/C1=CCOC1=O
inactive: outcome (HaCat [1]) | max response (NIH3T3 [2]) -1.38% | outcome (HACAT [4]) | Potency (C33A) | Potency (CAOV3) | Potency (CASKI) | Potency (Es-2) | Potency (HeLa) | Potency (Hek293T) | Potency (JEG-3) | Potency (OV90)

Cc1cnc(-c2ccccc2C(C)C)nc1NCc1ccc(-n2ccnn2)cc1
inactive: max response (HaCat [1]) -29.3% | max response (NIH3T3 [2]) -17% | Potency (C33A) | Potency (CAOV3) | Potency (CASKI) | Potency (Es-2) | Potency (HeLa) | Potency (Hek293T) | Potency (JEG-3) | Potency (OV90)

N#Cc1ccc(-c2ccc(S(=O)(=O)Nc3cccc(N)n3)cc2)cc1
inactive: outcome (HaCat [1]) | max response (NIH3T3 [2]) -2.42% | outcome (HACAT [4]) | Potency (C33A) | Potency (CASKI) | Potency (Es-2) | Potency (HeLa) | Potency (JEG-3) | Potency (OV90)

COc1cc2ncc(-c3ccccc3)nc2cc1OC
inactive: outcome (HaCat [1]) | outcome (NIH3T3 [2]) | outcome (HACAT [4]) | Potency (NIH3T3 [3]) | Potency (C33A) | Potency (CAOV3) | Potency (CASKI) | Potency (Es-2) | Potency (Hek293T) | Potency (JEG-3) | Potency (OV90)
active: Potency (HeLa) 3.55 µM

COC(=O)c1ccc2c(c1)nc(NC(=O)c1ccccc1)n2CCCc1ccccc1
inactive: outcome (HaCat [1]) | max response (NIH3T3 [2]) 1.52% | outcome (HACAT [4]) | Potency (C33A) | Potency (CAOV3) | Potency (CASKI) | Potency (Es-2) | Potency (HeLa) | Potency (Hek293T) | Potency (JEG-3) | Potency (OV90)

O=S(=O)(c1ccc(Cl)cc1)N1CCN(c2ccnc3cc(Cl)ccc23)CC1
inactive: outcome (HaCat [1]) | max response (NIH3T3 [2]) 3.17% | outcome (HACAT [4]) | Potency (CAOV3) | Potency (CASKI) | Potency (Es-2) | Potency (HeLa) | Potency (Hek293T) | Potency (JEG-3) | Potency (OV90)

Nc1nc2c(c(N3CC[C@@H](N)C3)n1)CCCc1ccccc1-2
inactive: outcome (HaCat [1]) | max response (NIH3T3 [2]) -2.56% | outcome (HACAT [4]) | Potency (C33A) | Potency (CASKI) | Potency (Es-2) | Potency (HeLa) | Potency (JEG-3)

Cc1ccc(C)c(NS(=O)(=O)c2cc(C(=O)Nc3ccccc3-c3ccccc3)ccc2C)c1
inactive: max response (HaCat [1]) -22.2% | max response (NIH3T3 [2]) -13.7% | Potency (C33A) | Potency (CAOV3) | Potency (CASKI) | Potency (Es-2) | Potency (HeLa) | Potency (Hek293T) | Potency (JEG-3) | Potency (OV90)

O=C(Nc1nc2cc(C(F)(F)F)cc(NC3CC3)n2n1)c1cccnc1
active: Potency (HaCat [1]) 4.61 µM | Potency (KB-3-1) 5.8 µM | Potency (HeLa) 12.6 µM | Potency (JEG-3) 10 µM
inactive: Potency (C33A) | Potency (CAOV3) | Potency (OV90)
